# Experimental data from PubChem BioAssay (NCATS).
# Values joined by “and” are separate entries in the source; they are usually repeats but may differ in a detail not shown here. Identical values can stand only once. Records with an inconclusive call do not appear. A call without a number means that no potency is given here. Some compounds were tested as several samples or in several runs, with calls that do not always agree. Active and inactive are the calls of the source. Unless noted, the call rests on the fitted dose curve; in most records, active means well fitted curve in the direction sought with a large enough effect; inconclusive means small, poorly fitted or top-dose-only effect, or another doubt; inactive means no such curve, though single readings can be large; an effect the other way counts as inactive or inconclusive. Non-standard residues stand in square brackets, D forms with d. Residues, ends and D or L forms follow the SMILES beside them. *: point of attachment. Sta = CC(C)C[C@H](N)[C@@H](O)CC(=O)O; Isovaleryl = CC(C)CC(=O)*
# Key:
# [1] = Primary qHTS for small molecule stabilizers of the endoplasmic reticulum resident proteome: Secreted ER Calcium Modulated Protein (SERCaMP) assay (AID 1508630); further: potency means the concentration at half of the fitted maximal effect
# Procedure, shortened: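 The SH-SY5Y reporter protocol was run at 3 concentrations up to 38.3 uM (primary) or 11 concentrations (follow-up): 16 h compound, 100 nM thapsigargin for 4 h, then extracellular luciferase luminescence.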
# [2] = A High-Content qHTS Against Drug Library for the Identification of Small Molecules that Inhibit DYT1 Early Onset Primary Dystonia-Associated Cell Pathology (AID 1645839; calls by dose curve)
# Procedure, shortened: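 High-content imaging quantified EGFP-TorsinA mislocalization in HEK293-derived cells inducibly expressing DYT1 mutant torsinA, after 48 h exposure to compound given together with tetracycline induction. Cell count served as a toxicity channel alongside %pathology.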
# [3] = molecular target: Cytochrome P450 2D6 (Homo sapiens) (UniProt P10635); experiment: Cytochrome P450 family 2 subfamily D member 6 (CYP2D6) small molecule antagonists: luciferase biochemical (cell-free) qHTS assay (AID 1645840; active means well fitted curve in the direction sought with a large enough effect in the repeat runs; an effect the other way counts as inactive or inconclusive; further: nearly all actives have a fitted effect of over 55% in size; further: potency means the concentration at half of the fitted maximal effect)
# Chain of Cytochrome P450 2D6 (Homo sapiens) (P10635 whole entry, looked up): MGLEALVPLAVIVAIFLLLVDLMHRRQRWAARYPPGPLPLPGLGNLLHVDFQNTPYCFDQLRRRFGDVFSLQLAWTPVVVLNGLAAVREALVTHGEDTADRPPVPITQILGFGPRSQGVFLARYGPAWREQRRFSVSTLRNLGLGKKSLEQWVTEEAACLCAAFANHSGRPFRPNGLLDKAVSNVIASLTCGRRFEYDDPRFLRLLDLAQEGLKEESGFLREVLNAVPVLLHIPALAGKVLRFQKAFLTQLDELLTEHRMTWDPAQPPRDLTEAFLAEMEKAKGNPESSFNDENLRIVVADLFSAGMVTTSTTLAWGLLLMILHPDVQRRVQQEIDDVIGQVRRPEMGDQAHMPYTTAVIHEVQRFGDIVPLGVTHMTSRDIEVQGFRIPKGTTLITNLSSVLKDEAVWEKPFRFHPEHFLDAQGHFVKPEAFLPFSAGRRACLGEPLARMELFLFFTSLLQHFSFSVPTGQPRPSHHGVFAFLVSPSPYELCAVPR
# Procedure, shortened: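 P450-Glo CYP2D6 system: proluciferin substrate converted by enzyme to luciferin, read by luminescence proportional to activity. Enzyme-substrate mix with compound 10 min at room temperature, then NADPH regeneration 1 h before detection reagent.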
# [4] = molecular target: Cytochrome P450 2C9 (Homo sapiens) (UniProt P11712); experiment: Cytochrome P450 family 2 subfamily C member 9 (CYP2C9) small molecule antagonists: luciferase biochemical (cell-free) qHTS assay (AID 1645842; active means well fitted curve in the direction sought with a large enough effect in the repeat runs; an effect the other way counts as inactive or inconclusive; further: nearly all actives have a fitted effect of over 55% in size; further: potency means the concentration at half of the fitted maximal effect)
# Chain of Cytochrome P450 2C9 (Homo sapiens) (P11712 whole entry, looked up): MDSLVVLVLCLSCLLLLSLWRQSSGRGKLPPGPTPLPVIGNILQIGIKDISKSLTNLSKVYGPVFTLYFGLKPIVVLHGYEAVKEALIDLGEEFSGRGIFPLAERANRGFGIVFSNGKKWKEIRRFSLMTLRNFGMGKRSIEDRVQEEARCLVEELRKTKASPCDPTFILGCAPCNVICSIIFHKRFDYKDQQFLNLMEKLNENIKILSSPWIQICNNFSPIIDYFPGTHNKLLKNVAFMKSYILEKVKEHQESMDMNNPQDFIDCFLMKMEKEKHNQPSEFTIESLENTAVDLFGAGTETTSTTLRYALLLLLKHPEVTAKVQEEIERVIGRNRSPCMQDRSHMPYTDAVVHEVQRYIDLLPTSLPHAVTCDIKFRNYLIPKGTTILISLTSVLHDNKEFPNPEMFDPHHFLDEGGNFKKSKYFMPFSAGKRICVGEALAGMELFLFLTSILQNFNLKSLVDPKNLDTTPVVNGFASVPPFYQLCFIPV
# Procedure, shortened: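 P450-Glo CYP2C9 system: proluciferin substrate with enzyme in mix containing 0.4% BSA, 10 min at room temperature, then NADPH regeneration solution added and incubated 1 h at 37C. Detection reagent stopped reaction; luminescence read after 20 min as RLU.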
# [5] = Primary qHTS for inhibitors of nuclear receptor binding SET domain protein 2 (NSD2) in an isogenic RCH-ACV NSD2 p.E1099K mutant (9B) (AID 1645876); further: nearly all actives have a fitted effect of over 70% in size; further: potency means the concentration at half of the fitted maximal effect
# [6] = Primary qHTS for inhibitors of nuclear receptor binding SET domain protein 2 (NSD2) in an RCH-ACV wild type WT cells (2C) (AID 1645877); further: nearly all actives have a fitted effect of over 70% in size; further: potency means the concentration at half of the fitted maximal effect
# [7] = molecular target: Catechol O-methyltransferase (Homo sapiens) (UniProt P21964); experiment: Confirmatory Screen for Target Class Profiling of Small Molecule Inhibitors of Methyltransferases (AID 1745852; calls by dose curve; further: potency means the concentration at half of the fitted maximal effect); conditions: MTase-Glo luminescence, SAH detection, recombinant enzyme, stronger effect = lower value; measured here: COMT max response unless noted
# Chain of Catechol O-methyltransferase (Homo sapiens) (P21964 whole entry, looked up): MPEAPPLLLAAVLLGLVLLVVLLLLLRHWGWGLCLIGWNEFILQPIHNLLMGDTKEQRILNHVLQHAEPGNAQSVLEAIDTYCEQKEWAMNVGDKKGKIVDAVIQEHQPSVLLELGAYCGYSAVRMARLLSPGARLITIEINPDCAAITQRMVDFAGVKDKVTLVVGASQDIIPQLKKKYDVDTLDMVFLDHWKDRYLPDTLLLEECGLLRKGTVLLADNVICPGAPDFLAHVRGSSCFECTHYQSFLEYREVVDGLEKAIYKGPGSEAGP
# [8] = molecular target: Guanidinoacetate N-methyltransferase (Homo sapiens) (UniProt Q14353); experiment: as above; conditions: MTase-Glo luminescence, SAH detection, recombinant enzyme; activity change, negative = inhibition: at 57.3 µM (top of the series)
# [9] = molecular target: Nicotinamide N-methyltransferase (Homo sapiens) (UniProt P40261); experiment: as above; conditions: MTase-Glo luminescence, SAH detection, recombinant enzyme, stronger effect = lower value; measured here: NNMT max response unless noted
# Chain of Nicotinamide N-methyltransferase (Homo sapiens) (P40261 whole entry, looked up): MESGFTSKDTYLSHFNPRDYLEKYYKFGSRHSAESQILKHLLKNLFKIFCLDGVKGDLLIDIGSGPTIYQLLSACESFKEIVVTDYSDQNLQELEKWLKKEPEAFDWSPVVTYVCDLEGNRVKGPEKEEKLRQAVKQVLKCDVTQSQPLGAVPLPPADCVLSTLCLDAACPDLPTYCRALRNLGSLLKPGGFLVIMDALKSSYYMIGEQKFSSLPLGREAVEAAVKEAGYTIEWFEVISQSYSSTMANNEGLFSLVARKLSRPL
# Papain (Carica papaya) = Papain (Carica papaya) (UniProt P00784); experiment: Primary qHTS assay for inhibitors of the protease papain (AID 1645873);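 further: papain turnover of Z-FR-AMC read as the AMC fluorescence gain over 10 min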
# Chain of Papain (Carica papaya) (P00784 whole entry, looked up): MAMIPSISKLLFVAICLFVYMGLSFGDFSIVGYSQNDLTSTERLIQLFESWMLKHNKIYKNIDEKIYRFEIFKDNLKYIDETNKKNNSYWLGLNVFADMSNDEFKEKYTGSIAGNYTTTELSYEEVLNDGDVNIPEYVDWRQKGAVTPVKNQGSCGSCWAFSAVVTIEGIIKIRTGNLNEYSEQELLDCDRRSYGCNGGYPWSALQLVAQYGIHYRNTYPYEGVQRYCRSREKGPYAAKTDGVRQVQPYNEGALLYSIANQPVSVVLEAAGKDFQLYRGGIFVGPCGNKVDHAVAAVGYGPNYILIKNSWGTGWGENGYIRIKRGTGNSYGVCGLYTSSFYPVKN
# [10] = molecular target: N-terminal Xaa-Pro-Lys N-methyltransferase 1 (Homo sapiens) (UniProt Q9BV86); experiment: Confirmatory qHTS for Inhibitors of N-terminal methyltransferase 1 (NTMT1): MTaseGlo Assay (AID 1645874); further: potency means the concentration at half of the fitted maximal effect; nearly all actives have a fitted effect of over 65% in size
# Chain of N-terminal Xaa-Pro-Lys N-methyltransferase 1 (Homo sapiens) (Q9BV86 whole entry, looked up): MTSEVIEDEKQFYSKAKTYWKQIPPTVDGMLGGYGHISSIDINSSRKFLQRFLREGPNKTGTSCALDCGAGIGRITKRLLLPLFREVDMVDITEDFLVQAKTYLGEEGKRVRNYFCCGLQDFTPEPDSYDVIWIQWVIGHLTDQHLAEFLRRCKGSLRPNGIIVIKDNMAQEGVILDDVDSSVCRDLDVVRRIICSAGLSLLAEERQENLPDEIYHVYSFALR
# Procedure, shortened: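 SPKRIA peptide at 1 uM was methylated by 125 nM NTMT1 using 100 uM SAM over 30 min at room temperature, following a 15 min compound preincubation. Product SAH was detected luminescently.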
# [11] = molecular target: Rap guanine nucleotide exchange factor 3 (Homo sapiens) (UniProt O95398); experiment: Confirmatory qHTS for antagonist of cAMP-regulated guanine nucleotide exchange factor 3 (EPAC1) (AID 1645880); further: nearly all actives have a fitted effect of over 55% in size; further: potency means the concentration at half of the fitted maximal effect
# Chain of Rap guanine nucleotide exchange factor 3 (Homo sapiens) (O95398 whole entry, looked up): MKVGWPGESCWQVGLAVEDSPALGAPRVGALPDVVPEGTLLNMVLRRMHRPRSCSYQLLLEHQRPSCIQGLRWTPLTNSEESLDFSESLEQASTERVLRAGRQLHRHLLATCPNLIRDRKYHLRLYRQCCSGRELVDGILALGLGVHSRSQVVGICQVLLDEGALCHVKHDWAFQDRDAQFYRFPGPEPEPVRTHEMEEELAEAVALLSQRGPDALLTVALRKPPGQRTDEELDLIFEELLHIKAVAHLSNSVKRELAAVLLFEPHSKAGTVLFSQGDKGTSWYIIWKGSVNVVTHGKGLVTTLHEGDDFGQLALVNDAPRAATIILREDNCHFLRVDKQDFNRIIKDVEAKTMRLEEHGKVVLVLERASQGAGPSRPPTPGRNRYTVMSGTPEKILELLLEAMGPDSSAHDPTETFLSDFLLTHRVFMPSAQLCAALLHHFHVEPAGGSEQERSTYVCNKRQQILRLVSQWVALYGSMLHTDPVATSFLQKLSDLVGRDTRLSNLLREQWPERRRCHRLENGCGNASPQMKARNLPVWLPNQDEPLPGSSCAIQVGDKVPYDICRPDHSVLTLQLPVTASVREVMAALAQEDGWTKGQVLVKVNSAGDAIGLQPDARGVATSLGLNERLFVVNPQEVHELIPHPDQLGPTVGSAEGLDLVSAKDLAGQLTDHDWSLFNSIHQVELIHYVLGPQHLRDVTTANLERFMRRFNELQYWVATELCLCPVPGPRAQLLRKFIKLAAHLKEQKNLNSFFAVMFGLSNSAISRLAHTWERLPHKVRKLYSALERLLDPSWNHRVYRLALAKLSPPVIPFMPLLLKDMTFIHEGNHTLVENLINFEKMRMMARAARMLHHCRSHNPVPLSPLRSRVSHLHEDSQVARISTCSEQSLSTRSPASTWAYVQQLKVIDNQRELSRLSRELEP
# Procedure, shortened: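 Released BODIPY-GDP fluoresces less than Rap1-bound BODIPY-GDP; the signal is followed at 480/540 nm at 5-min intervals over 30 min, after 5 min at room temperature. Reactions contain 100 nM EPAC1, 250 nM RAP1B-BODIPY-GDP and 50 uM GDP; results are normalized to ATA and DMSO.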
# [12] = molecular target: Rap guanine nucleotide exchange factor 3 (Homo sapiens) (UniProt O95398); experiment: Confirmatory qHTS for agonist of cAMP-regulated guanine nucleotide exchange factor 3 (EPAC1) (AID 1645881);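 further: EPAC1 catalysed release of BODIPY-GDP from Rap1B seen as fluorescence loss; nearly all actives have a fitted effect of over 75% in size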
# [13] = molecular target: Rap guanine nucleotide exchange factor 4 (Homo sapiens) (UniProt Q8WZA2); experiment: Confirmatory qHTS for agonist of cAMP-regulated guanine nucleotide exchange factor 4 (EPAC2) (AID 1645884);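 further: nucleotide exchange releases bodipy-GDP from Rap1 and this lowers its fluorescence; nearly all actives have a fitted effect of over 65% in size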
# Chain of Rap guanine nucleotide exchange factor 4 (Homo sapiens) (Q8WZA2 whole entry, looked up): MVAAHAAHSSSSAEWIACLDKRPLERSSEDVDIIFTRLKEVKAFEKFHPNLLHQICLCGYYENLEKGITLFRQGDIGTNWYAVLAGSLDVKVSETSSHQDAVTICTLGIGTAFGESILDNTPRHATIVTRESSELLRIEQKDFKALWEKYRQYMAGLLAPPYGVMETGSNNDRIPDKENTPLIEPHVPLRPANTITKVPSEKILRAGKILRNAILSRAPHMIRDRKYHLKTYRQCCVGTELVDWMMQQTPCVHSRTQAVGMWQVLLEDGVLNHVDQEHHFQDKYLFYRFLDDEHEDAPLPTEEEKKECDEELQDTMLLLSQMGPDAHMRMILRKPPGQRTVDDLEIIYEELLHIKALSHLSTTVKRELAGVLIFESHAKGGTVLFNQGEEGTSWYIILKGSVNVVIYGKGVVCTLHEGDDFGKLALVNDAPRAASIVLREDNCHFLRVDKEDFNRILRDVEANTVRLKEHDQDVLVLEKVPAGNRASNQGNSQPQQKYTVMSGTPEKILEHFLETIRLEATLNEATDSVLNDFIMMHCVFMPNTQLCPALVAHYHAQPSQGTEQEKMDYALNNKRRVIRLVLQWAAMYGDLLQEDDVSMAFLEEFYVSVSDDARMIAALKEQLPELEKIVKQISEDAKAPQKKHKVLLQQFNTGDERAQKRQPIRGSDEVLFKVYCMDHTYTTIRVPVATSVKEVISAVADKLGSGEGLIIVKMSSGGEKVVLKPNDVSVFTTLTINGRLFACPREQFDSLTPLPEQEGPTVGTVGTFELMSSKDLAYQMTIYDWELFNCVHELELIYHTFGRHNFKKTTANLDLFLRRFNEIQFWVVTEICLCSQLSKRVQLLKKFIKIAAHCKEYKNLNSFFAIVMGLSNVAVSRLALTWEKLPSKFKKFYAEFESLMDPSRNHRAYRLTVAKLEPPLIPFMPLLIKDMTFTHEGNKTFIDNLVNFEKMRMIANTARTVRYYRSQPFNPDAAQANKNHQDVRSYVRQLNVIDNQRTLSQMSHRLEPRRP
# [14] = molecular target: Rap guanine nucleotide exchange factor 4 (Homo sapiens) (UniProt Q8WZA2); experiment: Confirmatory qHTS for antagonist of cAMP-regulated guanine nucleotide exchange factor 4 (EPAC2) (AID 1645885); further: nearly all actives have a fitted effect of over 25% in size; further: potency means the concentration at half of the fitted maximal effect
# [15] = molecular target: Rap guanine nucleotide exchange factor 3 (Homo sapiens) (UniProt O95398); experiment: Counterscreen qHTS for antagonist of cAMP-regulated guanine nucleotide exchange factor 3 (EPAC1) (AID 1645888)
# Procedure, shortened: (§1)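 Rap1B-BODIPY-GDP 250 nM + GDP 50 uM; cpds 7-pt, final 9.74 nM–152 uM (activator mode) or from 7.32 nM upwards (inhibitor mode); RT; FI 480/540 nm at 5 and 30 min, then ± cAMP, reread.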
# [16] = molecular target: Rap guanine nucleotide exchange factor 3 (Homo sapiens) (UniProt O95398); experiment: Counterscreen qHTS for agonist of cAMP-regulated guanine nucleotide exchange factor 3 (EPAC1) (AID 1645889); further: nearly all actives have a fitted effect of over 40% in size
# Procedure, shortened: as §1
# [17] = molecular target: Cytochrome P450 3A4 (Homo sapiens) (UniProt P08684); experiment: Cytochrome P450 family 3 subfamily A member 4 (CYP3A4) small molecule antagonists: luciferase qHTS assay (AID 1645841; active means well fitted curve in the direction sought with a large enough effect in the repeat runs; an effect the other way counts as inactive or inconclusive; further: nearly all actives have a fitted effect of over 45% in size)
# Chain of Cytochrome P450 3A4 (Homo sapiens) (P08684 whole entry, looked up): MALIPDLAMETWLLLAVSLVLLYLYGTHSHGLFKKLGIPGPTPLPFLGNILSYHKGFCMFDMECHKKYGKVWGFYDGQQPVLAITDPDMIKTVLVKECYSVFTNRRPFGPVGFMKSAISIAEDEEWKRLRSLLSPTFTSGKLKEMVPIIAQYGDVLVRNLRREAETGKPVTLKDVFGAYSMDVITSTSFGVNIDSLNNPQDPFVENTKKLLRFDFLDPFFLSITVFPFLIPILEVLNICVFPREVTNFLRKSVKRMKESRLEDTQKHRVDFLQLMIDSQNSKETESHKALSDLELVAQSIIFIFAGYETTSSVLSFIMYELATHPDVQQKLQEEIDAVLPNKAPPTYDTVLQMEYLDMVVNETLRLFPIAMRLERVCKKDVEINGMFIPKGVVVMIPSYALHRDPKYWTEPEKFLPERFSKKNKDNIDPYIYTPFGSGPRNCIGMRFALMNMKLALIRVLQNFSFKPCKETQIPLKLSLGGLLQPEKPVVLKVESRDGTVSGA
# Procedure, shortened: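 Luminescent CYP3A4 activity readout: compounds plus enzyme-substrate mix 10 min at room temperature, reaction started with NADPH regenerating system for 1 h, stopped with detection reagent, read after 20 min. Ketoconazole served as control.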
smiles,measurement,setting,value
CCc1nc(N)nc(N)c1-c1ccc(Cl)cc1,Potency,[1],inactive
same,Potency,[2],inactive
same,Potency,[3],12.3 µM (active)
same,Potency,[4],inactive
same,Potency,[5],2.37 µM (active) and 2.95 µM (active)
same,Potency,[6],3.35 µM (active) and 4.17 µM (active)
CCCc1cc(=O)[nH]c(=S)[nH]1,Potency,[1],inactive
same,Potency,[2],inactive
same,Potency,[3],inactive
same,Potency,[4],inactive
same,Potency,[5],inactive
same,Potency,[6],inactive
Cn1c(NCCN(CCO)CCCc2ccc([N+](=O)[O-])cc2)cc(=O)n(C)c1=O,Potency,[1],inactive
same,Potency,[2],inactive
same,Potency,[4],inactive
same,Potency,[5],inactive
same,Potency,[6],inactive
Clc1ccc(C(Cn2ccnc2)OCc2ccc(Sc3ccccc3)cc2)c(Cl)c1 (stereo unspecified),Potency,[1],inactive
same,Potency,[2],inactive
same,Potency,[3],0.155 µM (active)
same,Potency,[4],2.75 µM (active)
same,Potency,[5],18.6 µM (active)
same,Potency,[6],16.6 µM (active)
O=C(O)c1cccnc1Nc1cccc(C(F)(F)F)c1,Potency,[1],inactive
same,Potency,[2],inactive
same,Potency,[3],inactive
same,Potency,[6],inactive
COc1cc(OC)c(C(=O)CCCN2CCCC2)c(OC)c1,Potency,[1],inactive
same,Potency,[2],inactive
same,Potency,[3],11 µM (active)
same,Potency,[4],inactive
same,Potency,[5],inactive
same,Potency,[6],inactive
Cc1c(OCC(F)(F)F)ccnc1CS(=O)c1nc2ccccc2[nH]1 (stereo unspecified),Potency,[1],inactive
same,Potency,[2],inactive
same,Potency,[3],389 nM (active) and 1.07 µM (active)
same,Potency,[4],15.5 µM (active) and 13.5 µM (active)
same,activity,[7],13%
same,"activity change, negative = inhibition",[8],6.68%
same,activity,[9],8.13%
CC(S)C(=O)NCC(=O)O (stereo unspecified),Potency,[1],inactive
same,Potency,[2],inactive
same,Potency,[3],inactive
same,Potency,[4],inactive
same,Potency,[5],inactive
same,Potency,[6],inactive
O=C(NC(Cc1cc(=O)[nH]c2ccccc12)C(=O)O)c1ccc(Cl)cc1 (stereo unspecified),Potency,[1],inactive
same,Potency,[2],inactive
same,Potency,[3],inactive
same,Potency,[4],inactive
same,Potency,[5],inactive
same,Potency,[6],inactive
CNC[C@H](O)c1ccc(O)c(O)c1,Potency,[1],inactive
same,Potency,[2],inactive
same,Potency,[4],inactive
same,Potency,Papain (Carica papaya),inactive
same,Potency,[5],inactive
same,Potency,[6],inactive
N[C@@H](Cc1cc(I)c(Oc2cc(I)c(O)c(I)c2)c(I)c1)C(=O)O,Potency,[1],inactive and 749 nM (active)
same,Potency,[2],inactive
same,Potency,[3],inactive
same,Potency,[5],inactive
same,Potency,[6],inactive
same,activity,[7],-6.89%
same,"activity change, negative = inhibition",[8],-4.64%
same,activity,[9],-9.69%
CC(C)CC(=O)N[C@H](C(=O)N[C@H](C(=O)N[C@@H](CC(C)C)[C@@H](O)CC(=O)N[C@@H](C)C(=O)N[C@@H](CC(C)C)[C@@H](O)CC(=O)O)C(C)C)C(C)C (Isovaleryl-VV[Sta]A[Sta]-OH),Potency,[1],inactive
same,Potency,[2],inactive
same,Potency,[3],inactive
same,Potency,[4],inactive
same,Potency,[5],inactive
same,Potency,[6],inactive
CCCCc1ccc2nc(NC(=O)OC)[nH]c2c1,Potency,[1],inactive
same,Potency,[2],inactive
same,Potency,[4],inactive
same,Potency,[5],53.1 nM (active) and 166 nM (active)
same,Potency,[6],47.3 nM (active) and 118 nM (active)
CCCCC(CC)COC(=O)C(C#N)=C(c1ccccc1)c1ccccc1 (stereo unspecified),Potency,[1],inactive
same,Potency,[2],inactive
same,Potency,[3],1.23 µM (active) and 3.38 µM (active)
same,Potency,[4],1.1 µM (active) and 3.01 µM (active)
same,Potency,[5],21.1 µM (active) and inactive
same,Potency,[6],inactive
CC(C)Oc1ccc2c(=O)c(-c3ccccc3)coc2c1,Potency,[1],inactive
same,Potency,[2],inactive
same,Potency,[3],inactive
same,Potency,[4],13.8 µM (active) and 21.9 µM (active)
same,Potency,[5],inactive
same,Potency,[6],inactive
N=C(N)c1ccc2cc(OC(=O)c3ccc(N=C(N)N)cc3)ccc2c1,Potency,[1],inactive
same,Potency,[2],inactive
same,Potency,[3],inactive
same,Potency,[4],inactive
same,Potency,[5],inactive
same,Potency,[6],inactive
CCCCCCCCOc1ccccc1C(=O)Nc1ccc(C(=O)OCC[N+](C)(CC)CC)cc1,Potency,[10],47.8 µM (active)
Oc1ccc(-c2nc(-c3ccc(F)cc3)c(-c3ccncc3)[nH]2)cc1,Potency,[10],39.8 µM (active)
CCOc1cc(CC(=O)N[C@@H](CC(C)C)c2ccccc2N2CCCCC2)ccc1C(=O)O,Potency,[11],inactive
same,outcome,[12],inactive
same,outcome,[13],inactive
same,Potency,[14],inactive
same,outcome,[15],inactive
same,outcome,[16],inactive
O=c1ccc2ccc(O)c(O)c2o1,activity,[7],197%
same,"activity change, negative = inhibition",[8],2.41%
same,activity,[9],-4.08%
Cc1nc(Nc2ncc(C(=O)Nc3c(C)cccc3Cl)s2)cc(N2CCN(CCO)CC2)n1,activity,[7],-54.8%
same,Potency,[8],30.4 µM (active)
same,activity,[9],-33%
COc1ccc2cc([C@H](C)C(=O)O)ccc2c1,Potency,[2],inactive
same,Potency,Papain (Carica papaya),inactive
CC(C)c1ccc2c(c1)c(SC(C)(C)C)c(CC(C)(C)C(=O)O)n2Cc1ccc(Cl)cc1,Potency,[1],inactive
same,Potency,Papain (Carica papaya),inactive
same,Potency,[5],inactive
same,Potency,[6],inactive
same,Potency,[11],inactive and 30.1 µM (active) and 35.2 µM (active)
same,outcome,[12],inactive
same,outcome,[13],inactive
same,Potency,[14],inactive and 19 µM (active) and 27.8 µM (active)
same,outcome,[15],inactive
same,outcome,[16],inactive
same,activity,[7],-0.145%
same,Potency,[8],30.6 µM (active)
same,activity,[9],-41.8%
CCN(CC)CCOc1ccc(Nc2ncc3cc(-c4c(Cl)cccc4Cl)c(=O)n(C)c3n2)cc1,Potency,[1],inactive
same,Potency,[5],0.417 µM (active)
same,Potency,[6],0.468 µM (active)
same,activity,[7],-14.1%
same,"activity change, negative = inhibition",[8],1.71%
same,activity,[9],-19.9%
CS(=O)(=O)OCCCCOS(C)(=O)=O,Potency,[2],inactive
same,Potency,[3],inactive
same,outcome,[17],inactive
same,Potency,[4],inactive
same,Potency,[5],inactive
same,Potency,[6],inactive
